Shiga inhibitor – Shiga toxin inhibition. Vero cells, Shiga toxin protein synthesis inhibition reporter. inhibition, % at 38.7 µM. actives 9.2% (n = 290,000). AID 2315; in the data active = inhibition mostly above about 28%, no sharp cut-off; inactive = mostly below about 43%
Pf growth 48h – P. falciparum growth inhibition at 48 hours (one generation); P. falciparum luciferase growth in erythrocytes, 48 h; Potency, µM (top dose mostly 28.7 µM), actives largely listed as inhibitors; actives 5.9% (n = 310,000); AID 504832
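Growth was read as firefly luciferase luminescence after a 48 h, 37 C, 5% CO2 exposure of compounds to reporter-bearing P. falciparum cultures (0.1% parasitemia, 2% hematocrit final) in Albumax-supplemented RPMI 1640.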
Pf growth 96h – inhibits malaria parasite growth, 96 h | P. falciparum luciferase reporter growth, 96 h | Potency, µM (series often up to 28.7 µM), hits mostly inhibitors | actives 6.9% (n = 320,000)
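Delayed-death screen, second-generation endpoint: infected erythrocytes, 2% hematocrit, 0.05% parasitemia final; 96 hours at 37 C, 5% CO2; luciferase detection reagent; luminescence decrease equals reduced growth.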
CHX counter – affects cycloheximide protein synthesis inhibition readout, counter-screen | cell reporter, cycloheximide protein synthesis inhibition counterscreen | max response, % | actives 12% (n = 300,000) | AID 2314; in the data active = max response mostly above about 13%, no sharp cut-off; inactive = mostly below about 14%; note: read at 38.3 µM for the half of the compounds with a filed dose
Hits are given with their value; - = inactive; ? = inconclusive; . = not tested or not shown; [ ] = remark or other dose. Hits are enriched below; roughly 21% of the tested compounds scored in any of these assays. Unless noted, calls come from the whole dose curve; as a rule, active = well fitted inhibition curve with a large enough effect; inconclusive = small, poorly fitted or top-dose-only effect, or another doubt; inactive = no such curve, though single readings can be large or run the other way.

SMILES	Shiga inhibitor	Pf growth 48h	Pf growth 96h	CHX counter
O=C(Nc1cccc(C(=O)N2CCOCC2)c1)c1cccnc1	-	-	.	-
N#Cc1c(/N=C/c2cccs2)sc2c1CCCCC2	86	-	.	35
Cc1nc(C)c(-c2ccc(SCc3ccccc3C)nn2)s1	34	-	-	45
COc1cccc(C(c2c(N)[nH]c(=S)[nH]c2=O)c2c(N)[nH]c(=S)[nH]c2=O)c1	-	?	?	-
CCOc1ccc(C(=O)N/N=C/c2ccc(SC)cc2)cc1	-	-	?	-
O=S(=O)(Nc1cccc(-c2nc3cccnc3s2)c1)c1cccs1	50	-	-	18
CCOc1ccc(C(C(=O)NC2CCCC2)N(C(=O)c2snc(C(N)=O)c2N)c2cccc(O)c2)cc1 (configuration not stated)	-	?	-	-
O=C(NC(=S)Nc1ccc(N2CCCCC2)cc1)c1ccc2c(c1)OCCO2	98	-	-	58
CCOC(=O)c1cnn(-c2nc(C)cc(C)n2)c1N	-	-	-	-
COc1cc(CNc2ccc(N3CCN(C(C)=O)CC3)cc2)ccc1OCc1ccccc1	51.6	-	-	23.3
N/C(=N\OC(=O)CCCOc1ccc(Cl)cc1Cl)c1ccccn1	-	-	?	-
O=C(CCCOc1ccc(Br)cc1)NCCc1ccc(OC(F)F)cc1	-	-	-	-
COc1ccc(OC)c2c1cc(C(=O)N[C@@H](Cc1ccccc1)C(=O)O)n2C	-	-	-	-
Cc1ccccc1-n1c(SCc2c(C)noc2C)nnc1-c1c[nH]c2ccccc12	-	?	15µM	-
COc1cccc(CN(C)C(=O)CSCC(=O)Nc2cc(C)on2)c1OC	.	?	-	.
c1ccc(CNc2nc(-c3cccnc3)nc3ccccc23)cc1	-	9.3µM	8.3µM	-
O=C(CCSCc1cccc(Cl)c1)NCCC1=CCCCC1	-	-	-	-
Cc1ccc(NS(=O)(=O)c2ccc(-c3ccc(=O)[nH]n3)o2)cc1Cl	-	-	9.3µM	-
COc1cc2[nH]c(=S)nc(NCc3ccccc3)c2cc1OC	-	-	0.522µM	-
O=C(O)c1cn2c3c(ccc(Cl)c3c1=O)OCC2	-	-	-	-
CCCN(CCC)c1ncnc2c1cnn2-c1ccc(OC)cc1	66	-	-	30
COc1cc(C(=O)NCC(c2ccccc2)N(C)C)ccc1OCC(=O)N1CCOCC1 (configuration not stated)	-	-	-	-
COc1ccc(N2C(=O)C(F)(F)C2c2ccc(C)cc2)cc1OC (configuration not stated)	-	-	-	-
COc1ccc(S(=O)(=O)CCc2nnc(NC(=O)c3cccs3)s2)cc1	-	2.33µM	-	-
O=C(CNS(=O)(=O)c1c(Cl)cccc1Cl)N1CCCCCC1	.	-	?	-
SMILES	Shiga inhibitor	Pf growth 48h	Pf growth 96h	CHX counter
Cc1ccc(SC(C)C(=O)NC2CC2)cc1 (configuration not stated)	-	10.4µM	10.4µM	-
Cc1ccc(NC(=O)Cn2ccc([N+](=O)[O-])n2)cc1C	-	-	?	-
CN1CCN(c2ccc(NC(=O)c3ccc(Br)o3)cc2)CC1	76	-	?	30
CC(NC(=O)c1ccccc1)C(=O)N/N=C/c1ccc(O)cc1 (configuration not stated)	-	-	?	-
CCOC(=O)CSc1nc2ccc(Nc3nc(N4CCOCC4)nc(N4CCOCC4)n3)cc2s1	-	-	-	-
CCCNc1ncnc2c1cnn2-c1ccc(OC)cc1	-	-	-	-
OCCN=Cc1c(O)[nH]c2ccccc12	-	-	.	-
COc1ccc(N2CCN(CCCNC(=O)Cn3c(=O)c4cccn4c4ccccc43)CC2)cc1	-	-	?	-
Cc1ccc(/C=C2/CNC/C(=C\c3ccc(C)cc3)C2=O)cc1	86	.	.	67
O=C(CSc1ccccc1)NCCc1ccccc1	44	-	?	37
CC(=O)c1sc(NC(=O)C2(F)C(F)(F)C(F)(F)C(F)(F)C(F)(F)C2(F)F)nc1C	-	8.3µM	-	-
COCCN(CCOC)S(=O)(=O)c1ccc(C(=O)Nc2nnc(C3CC3)o2)cc1	-	-	.	-
O=C(COc1cccc(NC(=O)c2ccco2)c1)c1ccccc1	62	-	?	37
CCN1CCN(C(=O)CN(C)S(=O)(=O)c2cc(C)ccc2OC)CC1	-	-	-	-
CCCCSc1nnc(-c2ccc(NC(=O)CCc3ccccc3)cc2)n1C	-	?	12µM	-
Cc1cc(S(=O)(=O)N2c3ccc(F)cc3CCC2C)ccc1-n1cnnn1 (configuration not stated)	-	-	-	-
CCCOC(=O)c1cc(NC(=O)/C=C/c2ccccc2)ccc1O	74	?	10µM	17
COc1ccc(/C=C/C(=O)Oc2ccc(/C=N\NC(=O)c3ccc(F)cc3)cc2)cc1	-	-	-	-
COc1cc(C2C3=C(CCCC3=O)Nc3ccc4ncccc4c32)ccc1O (configuration not stated)	-	-	-	15
Cc1nnc(-c2ccccc2)[nH]c1=O	-	-[5.75 µM]	-[5.75 µM]	-
CCN(CC)c1cc(Oc2ccccc2)ncn1	73	-	.	19
CCCCc1nc2cc(C(=O)N3CCC(OC)CC3)ccc2o1	44	-	-	27
CCCN1C(=O)/C(=C/c2nc3ccccc3c(=O)[nH]2)c2cc(C)ccc21	-	?	?	11
CCOC(=O)N1CCN(c2c(NCCCN3CCCCCC3)c(=O)c2=O)CC1	-	.	10µM	-
COc1ccccc1N1CCN(S(=O)(=O)c2ccc(-n3cnnn3)cc2)CC1	-	-	-	-
SMILES	Shiga inhibitor	Pf growth 48h	Pf growth 96h	CHX counter
COc1cc(CNc2ccc(N3CCOCC3)cc2)ccc1OCC(=O)NC(C)(C)C	-	-	-	-
Cc1ccccc1NC(=O)NNC(=O)COc1ccc2ccccc2c1	-	-	?	-
CC(NC1CCCCC1)C(O)C12CC3CC(CC(C3)C1)C2 (configuration not stated)	-	7.4µM	.	-
CCCCCCCN1C(Nc2ccccc2)=NC[C@@H]1Cc1ccccc1	-	?	5.22µM	-
CCOC(=O)c1[nH]c2ccc(F)cc2c1NC(=O)c1cc(OC)c(OC)c(OC)c1	-	?	-	-
COc1cccc(NC(=O)C(=O)NCCC2CCCCN2S(=O)(=O)c2ccccc2)c1 (configuration not stated)	.	-	-	.
O=C(Cc1ccc(NC2=NC3CS(=O)(=O)CC3S2)cc1)NCc1ccccc1Cl (configuration not stated)	-	-	-	-
O=C(CSc1nnc(-c2c[nH]c3ccccc23)o1)N1CCCCC1	69.7	-	?	25.8
CCOC(=O)c1cccc(NC(=O)c2ccco2)c1	28	-	.	41
O=C(NCc1ccc(Cl)cc1)c1cnn2ccccc12	79.8	.	-	56.5
C/C(=N/NC(=O)CNC(=O)c1cccs1)c1ccco1	50.7	-	-	-
Cc1ccc(CNc2nc(-c3cccnc3)nc3ccccc23)cc1	-	6.6µM	?	-
Cn1ccs/c1=N\C(=O)Nc1cccc(Cl)c1	71	-	-	42
O=C(NCCCc1nc2ccccc2[nH]1)c1ccco1	-	-	9.3µM	-
CCOc1ccc(/C=N/n2c(C)nc3ccccc3c2=O)cc1	-	-	-	-
O=C1c2ccccc2C(=O)N1CCCCN(C(=O)c1cc2ccccc2oc1=O)c1ccc(F)cc1F	74	-	-	60
Oc1ccc(/C=N/N2CCN(c3ccccn3)CC2)cc1	101	-	-	27
CN(C)c1ccc(/C=N/c2cc(-c3ccccc3)nn2-c2ccccc2)cc1	57.3	.	-	38.5
NC(=O)Nc1ccc(C(=O)OCC(=O)N2CCCC2=O)cc1	.	-	-	.
O=C(O)c1ccc(/C=C/c2nc3ccccc3c(=O)[nH]2)cc1	-	.	-	-
CCOC(=O)c1cccc(NC(=O)CSc2nnc(-c3ccoc3C)n2CC)c1	-	-	13µM	-
O=C(/C=C/c1cccs1)NCc1ccccc1	-	-	-	35

Source: PubChem
